# From PubChem BioAssay AID1117361 (Southern Research Institute, 2015)
# Hit rate of the full screen: of about 3,600 compounds, about 900 (25%) were called active. How the calls were made is not given here. The list is a sample of the results. Measured potencies and affinities stand elsewhere.
# Biological target: Protein Tat (Human immunodeficiency virus type 1 group M subtype B (isolate HXB2)) (UniProt P04608)
# Test: inhibitors of Tat binding to TAR RNA, dose response, counter-screen for Vif-APOBEC3G degradation inhibitor project, biochemical, fluorescence polarization, FAM-labeled TAR RNA (AID 1117361)
# Details: outcome: dose series up to 100 µM unless noted; series mostly up to 100 µM; inhibition: at the top concentration
SMILES,outcome,inhibition
Cc1noc(C)c1COC(=O)c1cccc(S(=O)(=O)N2CCCCCC2)c1,inactive,
O=C(NCc1cccs1)Nc1cccs1,,25.9% (inactive)
c1ccc(CCc2nn3c(C4COc5ccccc5O4)nnc3s2)cc1 (stereo not drawn),,0.33% (inactive)
CCOc1ccc(N(CC(=O)NC2CCCCC2)S(=O)(=O)c2c(C)noc2C)cc1,,6.14% (inactive)
CCOc1ccc(N(CC(=O)NCc2ccc(F)cc2)S(=O)(=O)c2c(C)noc2C)cc1,,4.09% (inactive)
C=C(C)Cn1c(C)cc(C)c(S(=O)(=O)c2ccccc2C)c1=O,,6.82% (inactive)
C/C(=C\C(=O)c1ccc(Br)cc1)N1CCCCC1,inactive,
O=c1cc(OCc2ccccc2)cc[nH]1,inactive,
COc1ccc(NCc2nc3ccccc3n2CCOc2ccccc2)cc1,,24.6% (inactive)
NCCOc1ccccc1Cc1ccccc1,,4.09% (inactive)
COc1cc(Br)c(CNc2cc(C)ccc2C)cc1OC,,3.01% (inactive)
COc1ccc(OCC(O)CNc2ccc(Br)cc2)cc1 (stereo not drawn),,3.41% (inactive)
O=C(NC(=S)NCCN1CCOCC1)c1ccc(Cl)cc1Cl,,4.73% (inactive)
CN(C1=C(NC(=O)c2ccc(Cl)cc2)C(=O)c2ccccc2C1=O)c1ccccc1,,7.5% (inactive)
CC(=O)NCCC(=O)NCc1ccc(F)cc1,,4.73% (inactive)
Cc1cccc(N2CCN(C(=O)c3ccncc3)CC2)c1C,,19.8% (inactive)
CCOc1ccc(S(=O)(=O)N2CC(=O)Nc3ccccc32)cc1C#N,,4.34% (inactive)
C=CCc1cc(/C=N\NC(=O)CSc2nnc(CCCc3ccc(OC)c(C)c3)o2)cc(OC)c1O,,2.05% (inactive)
Cc1ccc(Nc2cnn(C34CC5CC(CC(CC(=O)O)(C5)C3)C4)c(=O)c2Cl)cc1C,,2.03% (inactive)
CCOC(=O)CN1C(=O)C(Sc2n[nH]c(-c3ccccc3)n2)CCc2ccccc21 (stereo not drawn),,8.11% (inactive)
NCCC(=O)N1c2ccccc2Sc2ccccc21,inactive,
COc1cccc(CNCCc2c[nH]c3ccccc23)c1OCc1ccccc1,,23.9% (inactive)
CCOc1cc(CNc2ccc(O)cc2)cc(Br)c1OCc1ccccc1F,,3.3% (inactive)

SMILES,outcome,inhibition
CCOCC(O)CS(=O)Cc1ccccc1 (stereo not drawn),inactive,
CC(=NNC(=S)SCc1ccccc1)c1ccccn1,inactive,
O=C(Nc1cccnc1)c1sc(Nc2ccccc2F)nc1-c1ccccc1,inactive,
Cc1cc(C)n2nc(C(=O)Nc3cccnc3)nc2n1,,4.73% (inactive)
Cc1cc(NC(=O)CSc2nnc(-c3ccoc3C)n2N)no1,,8.78% (inactive)
CCOC(=O)N1CCN(S(=O)(=O)c2ccc(F)c(C(=O)Nc3cc(C)cc(C)c3)c2)CC1,,3.41% (inactive)
CC(C)OCCCNC(=O)CNC(=O)c1cccs1,inactive,
COc1ccc(S(=O)(=O)N2CCN(C(=O)c3cc(C)on3)CC2)cc1,inactive,
Cc1ccc(C(=O)/C=C/c2cc(C#N)n(C)c2C)cc1,inactive,
CCOC(=O)c1c(NC(=O)CSc2nncs2)sc(C)c1C,,2.73% (inactive)
O=C1CCCC2=C1C(O)(C(F)(F)F)C(=O)N2Cc1ccccc1 (stereo not drawn),,2.73% (inactive)
CCOC(=O)C1=C(C)n2c(s/c(=C/c3cccc([N+](=O)[O-])c3)c2=O)=NC1c1ccc(O)c(OC)c1 (stereo not drawn),,8.11% (inactive)
CCOC(=O)C1(C)NC(c2ccco2)C2C(=O)N(CC)C(=O)C21 (stereo not drawn),inactive,
CCN(Cc1ccccc1)S(=O)(=O)c1ccc(C(=O)Nc2nnc(C3CC3)o2)cc1,,3.38% (inactive)
COCCNC(=O)COc1ccc(Br)cc1Cl,inactive,
COc1ccc(-c2cc3ccc(OCc4nn[nH]n4)cc3oc2=O)cc1,,17.7% (inactive)
NC(=O)c1ccc(N2CCN(c3ncc(C(F)(F)F)cc3Cl)CC2)cc1,,12.4% (inactive)
O=C(Cn1cc2c(n1)CCCC2)NCc1cccnc1,,3.41% (inactive)
COc1ccc(S(=O)(=O)N2CCC(C(=O)NCCC3=CCCCC3)CC2)cc1C,inactive,
O=C(/C=C/c1ccco1)c1cccnc1,,3.67% (inactive)
Clc1ccc(-c2nnc(SCc3ccon3)o2)c(Cl)c1,,4.05% (inactive)
CCOC(=O)c1cccc(NC(=O)CCc2nc(-c3ccc(C)cc3)no2)c1,inactive,
CCCOc1ccc(-c2nnn(CC(=O)OCC)n2)cc1,inactive,

SMILES,outcome,inhibition
O=C1c2ccccc2C(=O)N1CCc1csc(-c2ccc(F)cc2)n1,,2.03% (inactive)
O=C(O)Cn1c(O)c(C=Nc2ccccc2)sc1=S,,18.2% (inactive)
Cc1cc(C)c(C)c(S(=O)(=O)N2C(=S)NC(=O)C2C(C)C)c1C (stereo not drawn),,0.68% (inactive)
Cc1cc(Oc2ccc(-c3ccccc3)cc2)n2ncnc2n1,,0.68% (inactive)
CCn1c(SCC(=O)NCc2ccc3c(c2)OCO3)nnc1-c1cccs1,,0.68% (inactive)
CCOC(=O)C/C(C)=N\Nc1ccc([N+](=O)[O-])cc1[N+](=O)[O-],inactive,
O=C(c1ccc(N2CCN(C3CC(=O)N(c4ccc(F)cc4)C3=O)CC2)cc1)c1cccnc1 (stereo not drawn),inactive,
O=S(=O)(c1cccc(C(F)(F)F)c1)N1CCN(c2ccccc2)CC1,,0.68% (inactive)
CN(C)S(=O)(=O)c1ccc(NC(=O)N2CCN(c3cccc(C(F)(F)F)c3)CC2)cc1,,2.03% (inactive)
COc1cccc(CNCC(=O)Nc2ccc(N3CCOCC3)cc2)c1,inactive,
C=CCOc1c(Br)cc(CNn2nnnc2N)cc1OCC,,8.19% (inactive)
O=C(O)CN1C(=O)COc2cc(S(=O)(=O)N3CCCC3)ccc21,,8.78% (inactive)
O=C(c1cc(Cl)ccc1Cl)N1CCN(c2ccccn2)CC1,,2.7% (inactive)
Clc1ccc(-c2cnc(Oc3ccccc3)nc2)cc1,inactive,
O=C(CNS(=O)(=O)c1ccc(Br)s1)N1CCCC1,,1.35% (inactive)
CCCCCC(=O)Nc1nnn(CCC)n1,,4.77% (inactive)
Cc1ccc(-n2nc(-c3ccc(N)cc3)cc2N)cc1,,15% (inactive)
CCOCC(=O)Nc1ccc(C)c(Cl)c1,,8.19% (inactive)
Cc1ccc(S(=O)(=O)Nc2cc(NC(=O)CN3CCOCC3)ccc2Cl)cc1,inactive,
CCOC(=O)N1CCN(C(=O)c2cnn(-c3ccccc3)c2NC(=O)c2ccccc2F)CC1,inactive,
Cc1ccc(C=Nc2ccccc2C(N)=O)s1,inactive,
O=C(Nc1ccc(F)cc1F)NC1CCN(S(=O)(=O)c2ccc(F)cc2)CC1,,4.12% (inactive)
Cc1nc(-c2noc(-c3ccccc3Cl)n2)c(C(F)(F)F)o1,inactive,

SMILES,outcome,inhibition
O=C(Cn1cncn1)N/N=C/c1ccccc1Cl,,0.82% (inactive)
CCOc1cccc(-c2cc(=O)[nH][nH]2)c1,inactive,
Cc1csc(NC(=O)C(NS(=O)(=O)c2ccc(Br)s2)c2ccccc2)n1 (stereo not drawn),,0.68% (inactive)
CCOC(=O)c1c(C)[nH]c(C(=O)OCC(=O)Nc2sc(C(=O)N(C)C)c(C)c2C(=O)OCC)c1C,,12.4% (inactive)
CC(=O)c1c(C)[nH]c(C(=O)OCC(=O)C(C)(C)C)c1C,inactive,
CCCOc1ccc2oc(=O)c3c(c2c1)CCCN3C(=O)CN1CCc2ccccc2C1,,4.77% (inactive)
COC1=CC(=O)C(C2CC(=O)c3c(O)cc(O)cc3O2)=CC1=O (stereo not drawn),,3.01% (inactive)
COc1cc(Cl)c(C)cc1NC(=O)COc1cc(C)nc(C(C)C)n1,,1.35% (inactive)
O=C(CCC(=O)N1CCN(S(=O)(=O)c2ccccc2)CC1)NC1CCCc2ccccc21 (stereo not drawn),,1.36% (inactive)
CCOc1ccc(-c2nc(CN3CCCCC3CCn3cccn3)c(C)o2)cc1 (stereo not drawn),inactive,
N#CCSc1nc2sc3c(c2c(=O)n1C1CCCCC1)CCCC3,inactive,
CN(C)[C@H]1N(C(=O)c2ccc(Br)cc2)N=C2c3ccccc3S(=O)(=O)N21,,4.73% (inactive)
COc1cc(C2NC(=O)NC(C)=C2C(=O)OCC2CCCO2)ccc1O (stereo not drawn),,8.19% (inactive)
COc1ccc(NC(=S)N(CCCN2CCCC2)Cc2ccco2)cc1,inactive,
CCCCCC(=O)N1C[C@@H](n2cc(C3CC3)nn2)[C@H](O)C[C@@H]1c1ccc(C)cc1,,9.02% (inactive)
O=C(O)CCN1CCOCC1,,0.68% (inactive)
COc1cccc(OC)c1C(=O)NC(C)C12CC3CC(CC(C3)C1)C2 (stereo not drawn),,8.87% (inactive)
Brc1ccc(-c2nnc(-c3cccc(Br)c3)o2)cc1,inactive,
O=C1OC(c2ccc(Br)cc2)=N/C1=C\N1CCCCC1,,2.7% (inactive)
CCn1c(SC(C)C)nnc1-c1cc(-c2ccccc2)sc1N,,9.07% (inactive)
COCCNC(=O)Cn1ncc2ccsc2c1=O,,2.03% (inactive)
Cc1ccc(OCCC(=O)OCC(=O)c2ccc3c(c2)NC(=O)CO3)cc1,inactive,
Cc1ccc(S(=O)(=O)CCC(=O)Nc2ccc3c(c2)OCO3)cc1,,6.76% (inactive)

SMILES,outcome,inhibition
CCC(C)[C@@H](C(=O)Nc1ccc2c(c1)OCO2)N1Cc2ccccc2C1=O (stereo partly drawn),,2.7% (inactive)
CCc1ccc(NC(=O)COC(=O)CCc2nc3cc(S(=O)(=O)N(CC)CC)ccc3n2C)cc1,inactive,
Cc1ccc(S(=O)(=O)NCCC(=O)N2CCN(C/C=C/c3ccccc3)CC2)cc1,inactive,
O=C(CSc1nc2ccccc2c(=O)n1NC(=O)c1ccccc1)c1ccccc1,,1.36% (inactive)
CCCc1cc(=O)[nH]c(SCC(=O)c2c(C)[nH]c3ccccc23)n1,inactive,
COc1ccc(CC(NC(C)=O)C(=O)NC2CCN(S(=O)(=O)c3cccc4ccccc34)CC2)cc1OC (stereo not drawn),,3.38% (inactive)
COc1c(F)c(F)c(C(=O)Nc2ccc3oc(-c4ccncc4)nc3c2)c(F)c1F,,7.43% (inactive)
CCN(CC)c1ccc(C2NC(=O)NC(C)=C2C(=O)Nc2ccccc2)cc1 (stereo not drawn),,15.7% (inactive)
CCOC(=O)C1=C(C)NC2=C(C(=O)CC(C)(C)C2)C1c1ccsc1 (stereo not drawn),inactive,
CCn1c(=O)c(C(=O)NCc2ccccn2)c(O)c2ccccc21,,0.68% (inactive)
CCOC(=O)c1c(O)c2ccccc2n(-c2ccccc2)c1=O,,11.5% (inactive)
O=C(CSc1nccn1Cc1ccccc1)Nc1nccs1,,14.2% (inactive)
CC(C)(C)OC(=O)NC(CCNC=C1C(=O)OC(C)(C)OC1=O)C(=O)O (stereo not drawn),inactive,
O=C(Cc1ccc2c(c1)OCCO2)N1CCN(S(=O)(=O)c2cccs2)CC1,inactive,
CC(=O)Nc1nnc(C)s1,inactive,
COc1ccc(CNc2nc3ccccc3n2C)c(O)c1,inactive,
COc1ccc(-c2nnc(-c3ccc(N)cc3)o2)cc1,,4.34% (inactive)
O=C(NCCc1ccncc1)Nc1ccccc1Cl,inactive,
O=C(CCCNS(=O)(=O)c1cccc2nsnc12)NCc1ccccc1,,2.73% (inactive)
Cc1onc(-c2ccccc2)c1C(=O)NCc1cccs1,,5.46% (inactive)
O=C(NCc1ccco1)c1cc(-c2cccc(Cl)c2)on1,,15% (inactive)
